# The source made the active and inactive calls.
# How the values were obtained:
# [1] = tested on: Plasmodium falciparum Sir2 (PF13_0152, Sir2A); assay: pfSir2 binders on small-molecule microarrays, primary screen, biochemical, small-molecule microarray, 635 nm fluorescence (AID 1098); settings: small-molecule microarray binding, fluorescence 635 nm; higher = more signal;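 also: score merges spot fluorescence intensity with its signal-to-noise ratio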
# [2] = small-molecule microarray binders of probe aDKK1, primary screen, biochemical, biotinylated probe, 635/667 nm fluorescence (AID 1099); settings: higher = more signal;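 also: score merges 667nm spot fluorescence with signal to noise across triplicate slides; reference of the scale not given here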
# [3] = small-molecule microarray binders of probe aCHRDL2, primary screen, biochemical, biotinylated probe, 635/667 nm fluorescence (AID 1100); settings: higher = more signal
# [4] = splicing luciferase reporter signal modulators, primary screen, spliceosome inhibition project, cell-based, HEK293, splice +/- reporter (AID 1101); settings: luminescence, 24 h, higher = more signal, called active from +8 up or from −8 down;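 also: HEK293 cells carrying a splicing-competent luciferase reporter gene; test concentration not given here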
# [5] = target: Fibroblast growth factor 10 (Homo sapiens) (UniProt O15520); assay: FGF10 binders on small-molecule microarrays, primary screen, biochemical, small-molecule microarray, 635 nm fluorescence (AID 1102); settings: FGF10 binding, fluorescence 635 nm, higher = more signal
# Fibroblast growth factor 10 (Homo sapiens), sequence (O15520 whole entry, looked up): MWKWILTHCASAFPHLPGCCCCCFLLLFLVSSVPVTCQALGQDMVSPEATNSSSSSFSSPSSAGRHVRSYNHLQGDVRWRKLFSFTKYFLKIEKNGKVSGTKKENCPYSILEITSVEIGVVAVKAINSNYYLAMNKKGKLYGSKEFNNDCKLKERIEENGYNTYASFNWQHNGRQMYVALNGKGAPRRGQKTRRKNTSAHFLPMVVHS
# [6] = tested on: glycogen synthase kinase-3 (GSK3A per assay name; protocol says GSK3B); assay: GSK3 binders on small-molecule microarrays, primary screen, biochemical, small-molecule microarray, 635 nm fluorescence, GSK3A (AID 1103); settings: small-molecule microarray binding, fluorescence 635 nm; higher = more signal; also: the record names both GSK3A and GSK3B
# [7] = target: Epidermal growth factor receptor (Homo sapiens) (UniProt P00533); assay: EGFR binders on small-molecule microarrays, primary screen, biochemical, small-molecule microarray, 635 nm fluorescence (AID 1104); settings: EGFR binding, higher = more signal;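 also: score merges 667 nm emission intensity with spot signal to noise over triplicate slides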
# Epidermal growth factor receptor (Homo sapiens), sequence (P00533 whole entry, looked up): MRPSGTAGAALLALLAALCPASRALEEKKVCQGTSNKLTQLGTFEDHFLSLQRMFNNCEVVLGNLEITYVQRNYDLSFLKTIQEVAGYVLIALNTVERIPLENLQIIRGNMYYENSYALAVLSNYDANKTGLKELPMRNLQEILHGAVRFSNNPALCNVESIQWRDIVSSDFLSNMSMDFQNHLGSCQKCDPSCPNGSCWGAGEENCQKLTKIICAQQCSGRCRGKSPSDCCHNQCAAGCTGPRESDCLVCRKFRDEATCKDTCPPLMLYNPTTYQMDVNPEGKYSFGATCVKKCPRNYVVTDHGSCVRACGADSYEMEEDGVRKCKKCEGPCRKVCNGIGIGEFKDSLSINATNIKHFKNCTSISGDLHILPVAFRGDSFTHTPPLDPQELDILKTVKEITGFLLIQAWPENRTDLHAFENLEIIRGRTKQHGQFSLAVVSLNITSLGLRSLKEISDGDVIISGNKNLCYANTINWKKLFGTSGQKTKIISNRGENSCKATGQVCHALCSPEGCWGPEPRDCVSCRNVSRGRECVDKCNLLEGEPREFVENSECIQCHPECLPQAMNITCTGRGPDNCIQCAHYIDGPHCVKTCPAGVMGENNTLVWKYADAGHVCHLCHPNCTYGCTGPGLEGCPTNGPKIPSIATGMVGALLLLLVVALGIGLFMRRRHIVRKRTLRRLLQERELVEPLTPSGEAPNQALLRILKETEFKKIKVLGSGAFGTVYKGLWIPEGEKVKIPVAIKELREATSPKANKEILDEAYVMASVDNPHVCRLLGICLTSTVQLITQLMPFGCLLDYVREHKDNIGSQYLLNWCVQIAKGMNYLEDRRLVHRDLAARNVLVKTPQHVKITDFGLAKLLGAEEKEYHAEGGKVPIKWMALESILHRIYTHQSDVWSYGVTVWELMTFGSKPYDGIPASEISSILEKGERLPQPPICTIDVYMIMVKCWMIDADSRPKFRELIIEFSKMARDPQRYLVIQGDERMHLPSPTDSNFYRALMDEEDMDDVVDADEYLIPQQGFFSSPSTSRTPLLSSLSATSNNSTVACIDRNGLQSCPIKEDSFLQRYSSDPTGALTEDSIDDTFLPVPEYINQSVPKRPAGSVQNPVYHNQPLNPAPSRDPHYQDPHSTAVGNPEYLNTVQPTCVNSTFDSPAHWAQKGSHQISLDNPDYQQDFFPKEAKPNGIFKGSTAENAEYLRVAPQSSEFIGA
# [8] = target: Follistatin-related protein 3 (Homo sapiens) (UniProt O95633); assay: FSTL3 binders on small-molecule microarrays, primary screen, biochemical, small-molecule microarray, 635 nm fluorescence (AID 1105); settings: FSTL3 binding, higher = more signal;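 also: score merges emission near 667 nm and signal to noise per printed spot across three slides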
# Follistatin-related protein 3 (Homo sapiens), sequence (O95633 whole entry, looked up): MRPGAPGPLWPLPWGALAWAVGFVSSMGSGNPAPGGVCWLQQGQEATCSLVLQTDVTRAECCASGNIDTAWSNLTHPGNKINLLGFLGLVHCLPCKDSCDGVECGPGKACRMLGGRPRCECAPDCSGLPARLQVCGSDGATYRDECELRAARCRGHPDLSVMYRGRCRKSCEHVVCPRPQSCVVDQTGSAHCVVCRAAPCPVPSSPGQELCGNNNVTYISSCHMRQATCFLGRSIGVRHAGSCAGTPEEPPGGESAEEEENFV
# [9] = target: Dickkopf-related protein 1 (Homo sapiens) (UniProt O94907); assay: DKK1 binders on small-molecule microarrays, primary screen, biochemical, small-molecule microarray, 635 nm fluorescence scan (AID 1106); settings: DKK1 binding, higher = more signal;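 also: score merges emission near 667 nm with signal to noise over three replicate slides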
# Dickkopf-related protein 1 (Homo sapiens), sequence (O94907 whole entry, looked up): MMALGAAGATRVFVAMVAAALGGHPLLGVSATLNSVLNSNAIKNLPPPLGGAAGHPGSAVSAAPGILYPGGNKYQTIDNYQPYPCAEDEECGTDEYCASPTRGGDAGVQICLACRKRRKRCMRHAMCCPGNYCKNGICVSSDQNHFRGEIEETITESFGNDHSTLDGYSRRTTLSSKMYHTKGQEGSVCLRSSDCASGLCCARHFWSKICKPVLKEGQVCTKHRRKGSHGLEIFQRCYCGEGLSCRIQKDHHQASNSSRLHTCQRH
# [10] = tested on: Inhibin beta A chain (activin A); assay: INHBA (activin A) binders on microarrays, primary screen, biochemical, small-molecule microarray, 635 nm fluorescence scan (AID 1107); settings: small-molecule microarray binding, higher = more signal;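 also: mouse activin A protein probed at 4.33 µg/mL on printed slides; score merges bound-protein fluorescence near 667 nm with spot signal-to-noise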
Structure (SMILES),composite z-score [1],composite z-score [2],composite z-score [3],z-score [4],composite z-score [5],composite z-score [6],composite z-score [7],composite z-score [8],composite z-score [9],composite z-score [10]
COC(=O)[C@H](Cc1ccccc1)N1CC(/C=C/C2CC2)=C[C@@H]1[C@@H](O)Cc1ccccc1,1.01,0.0175,-0.276,3.96 (inactive),1.47,0.837,0.688,1.4,1.2,0.142
CN(C)C(=O)[C@]1(CCC(=O)OC(C)(C)C)N=C(c2ccc(OCCCO)cc2)O[C@@H]1c1ccccc1,0.11,0.937,1.01,-0.403 (inactive),0.617,1.11,-0.0133,0.011,-0.136,0.12
CCOC(=O)[C@H]1C/C=C/C[C@H](C(=O)OCC)C(=O)O[C@H]2[C@@H](OC)O[C@H](CO)[C@@H](OC(=O)Nc3ccc(OC)cc3)[C@@H]2OC1=O,0.692,0.481,0.564,0.0675 (inactive),1,1.03,0.368,1.29,0.46,0.467
CCOC(=O)C[C@H]1[C@H](OC(=O)c2ccc(-c3ccccc3)cc2)[C@@H](NC(=O)C2CCCCC2)c2cc(OCCCO)ccc2N1C(=O)c1ccccc1,0.3,-0.141,-0.464,-0.0213 (inactive),0.616,0.258,0.0979,0.584,0.237,0.117
O=C1O[C@@H](c2ccccc2)[C@@H](c2ccccc2)N2[C@@H](c3ccccc3OCCO)[C@]3(C(=O)Nc4ccccc43)[C@@H](C(=O)NC[C@H](O)c3ccccc3)[C@H]12,1.11,0.597,0.76,-1.66 (inactive),-0.369,0.342,-0.528,0.0805,-0.547,-0.189
COCCCNC(=O)[C@@]1(Sc2ccc(C)cc2)CC(=O)N(Cc2cc(C(F)(F)F)cc(C(F)(F)F)c2)[C@@H]1c1ccc(CO)cc1,1.08,-0.0248,-0.0087,0.261 (inactive),0.327,-0.257,-0.107,1.01,0.585,0.612
COC(=O)[C@@]1(Cc2ccccc2)[C@H]2c3cc(C(=O)N4CCCC4)[nH]c3C[C@H]2CN1C(=O)c1ccccc1,1.1,0.865,0.91,-0.0516 (inactive),-0.486,0.0863,-0.478,-0.444,-0.988,0.916
C[C@H]1C2=C3C(CC[C@H]4C(OCc5ccc(F)cc5C(F)(F)F)OC[C@](C)([C@@H]34)N(C(=O)OC(C)(C)C)C2)C(CO)C1CO (stereo not given in full),0.0402,-0.0997,0.984,0.509 (inactive),-0.0455,0.875,-0.249,0.885,-0.461,1.09
COCC(=C=CC[C@H](O)c1ccc(OCCO)cc1)C[C@H](O)COCc1ccccc1,1.56,-0.199,-0.228,-1.11 (inactive),0.605,0.351,0.291,0.944,0.462,0.928
CO[C@H]1O[C@H](CO)[C@@H](OC(=O)Nc2ccc(Oc3ccccc3)cc2)[C@H](OC(=O)Nc2ccccc2-c2ccccc2)[C@@H]1OC(=O)Nc1ccccc1-c1ccccc1,1.31,0.686,0.609,-1.52 (inactive),0.959,1.15,0.223,0.787,0.338,0.586
Cc1ccc(S[C@]2(C(=O)NC(C)C)CC(=O)N(C3Cc4ccccc4C3)[C@@H]2c2ccc(CO)cc2I)cc1,0.944,-0.253,-0.398,-1.44 (inactive),-0.651,0.1,-0.922,-1.13,-1.18,-0.696
Cc1ccc(F)cc1S(=O)(=O)N[C@@H]1CCN(Cc2ccc(Oc3ccccc3)cc2)C1,0.499,-0.392,-0.38,1.25 (inactive),0.271,-0.632,-0.0463,0.626,0.47,0.192
[N-]=[N+]=NCc1ccccc1C[C@@]1(C(=O)N2CCCCC2)N=C(c2ccc(OCCCO)cc2)O[C@@H]1c1ccccc1N=[N+]=[N-],0.679,0.885,0.689,-0.428 (inactive),0.128,0.293,0.13,-0.16,-0.276,1.19
CCCCC(=C=CC[C@@H](O)c1ccc(OCCO)cc1)C[C@@H](O)COCc1ccccc1,1.27,-0.338,-0.212,-0.784 (inactive),1.01,-0.0016,-0.3,0.245,0.111,0.856
COc1ccc([Si](C)(C)[C@H]2[C@H](CCn3cc(CCO)nn3)O[C@@]3(C(=O)N(Cc4ccc(N5C(=O)c6cccc7cccc5c67)cc4)c4ccccc43)[C@@H]2C)cc1,0.96,-0.145,-0.564,-2.8 (inactive),0.916,0.682,0.567,1.3,0.652,0.281
COc1ccccc1CN1C(=O)c2ccccc2[C@](Cc2ccccc2I)(C(=O)NC(C)C)[C@@H]1c1ccc(CO)cc1,0.672,-0.132,-0.0563,-0.691 (inactive),1.32,1.3,0.457,1.28,0.312,-0.0084
CCOC(=O)C[C@H]1[C@H](OC(=O)c2ccccc2-c2ccccc2)[C@@H](NC(=O)CC(C)C)c2cc(OCCCO)ccc2N1C(=O)c1ccc2ccccc2n1,0.74,-0.0242,-0.187,-0.263 (inactive),0.513,0.561,0.159,0.368,0.45,1.08

Structure (SMILES),composite z-score [1],composite z-score [2],composite z-score [3],z-score [4],composite z-score [5],composite z-score [6],composite z-score [7],composite z-score [8],composite z-score [9],composite z-score [10]
C[C@]12C(=O)N(CCCCCCO)[C@@H]3C(=O)N(c4ccc(Cl)cc4)CC=CC31O[C@@H]1/C=C\CCCOC(=O)C12 (stereo not given in full),1.93,-0.134,0.391,-1.54 (inactive),-0.188,-0.431,-0.506,-0.394,-0.742,1.05
CCOC(=O)C[C@H]1[C@H](OC(=O)c2ccccc2-c2ccccc2)[C@@H](NC(=O)c2ccc3ccccc3n2)c2cc(OCCCO)ccc2N1C(=O)c1ccc2ccccc2n1,0.638,-0.267,-0.535,-1.19 (inactive),0.611,0.0214,0.378,0.469,0.452,-0.0055
C=C(/C=C/CNS(=O)(=O)c1ccc(C)cc1)[C@H](O)[C@H]1CCCN1S(=O)(=O)c1ccccc1[N+](=O)[O-],0.61,0.0684,0.0163,-0.112 (inactive),0.582,0.139,0.669,0.998,0.727,0.809
COc1c(C)cc(-c2cc3c(c(Cc4ccccc4)n2)[Si](C(C)C)(C(C)C)OC3)cc1C,0.214,-0.0724,-0.313,-0.206 (inactive),0.0744,-0.0485,0.181,0.235,0.0324,0.137
CC=CC(O)C1C=CC2C(=O)N(c3ccccc3)C(=O)C2N1Nc1ccc([N+](=O)[O-])cc1 (stereo not given),0.563,-0.0639,0.0737,0.43 (inactive),0.455,0.464,0.496,0.501,0.113,0.896
O=C1NC(=O)C2C1C=CC(C(O)c1ccc3c(c1)OCO3)N2Nc1ccccn1 (stereo not given),0.165,0.301,0.555,-0.653 (inactive),0.212,0.0668,0.722,1.39,0.388,1.64
Cc1ccc(S[C@]2(C(=O)NCCN3CCOCC3)CC(=O)N(Cc3ccccc3C(F)(F)F)[C@@H]2c2ccc(CO)cc2I)cc1,1.3,-0.102,0.93,-1.55 (inactive),-0.973,-0.728,-0.842,-1.13,-1.15,0.446
COC(=O)[C@@]1(Cc2ccccc2)[C@H]2c3cc(C(=O)N4CCCC4)n(Cc4ccsc4Br)c3C[C@H]2CN1C(=O)c1ccccc1,0.31,1.13,1.37,-1.31 (inactive),0.832,0.572,-0.105,0.906,-0.825,0.748
Cc1c(NC(=O)/C(C#N)=C/C=C/c2ccc(N(C)C)cc2)c(=O)n(-c2ccccc2)n1C,0.917,0.735,0.294,-0.0455 (inactive),0.89,1.02,0.994,0.788,0.646,1.08
CN(C)CCCNC(=O)[C@@H]1c2ccccc2C(=O)N(CC23CC4CC(CC(C4)C2)C3)[C@H]1c1ccc(CO)cc1,1.15,-0.46,0.296,-0.751 (inactive),1.17,0.98,0.425,1.15,0.872,-0.111
C=CCN1C(=O)[C@]2(CC=C)N=C(c3ccc(OCCCO)cc3)O[C@@H]2c2ccccc21,1.08,0.945,1.1,-0.436 (inactive),0.506,0.777,0.925,1.18,0.95,1.38
CC(=O)NCCCC[C@@H]1NC(=O)[C@@H]2C[C@H](C(=O)O)[C@H](c3ccc(O)cc3)N2C1=O,1.66,-0.106,1.06,-0.905 (inactive),-0.947,-1.18,-1.7,-1.98,-1.46,-2.08
C=C(CCCC)/C(=C/C[C@@H](OC(=O)c1ccncc1)c1cccc(OCCO)c1)c1cnc2ccccc2c1,0.148,0.11,0.563,-0.562 (inactive),1.52,0.667,1.27,1.56,0.895,1.67
CC(C)(C)OC(=O)CC[C@]1(C(=O)NCCN2CCOCC2)N=C(c2ccc(OCCCO)cc2)O[C@H]1c1ccccc1,1,0.214,0.93,0.66 (inactive),-0.426,-1.04,-0.174,-0.713,-1.02,0.992
NC(=O)N1C(=O)C2C(C1=O)C1C=C(CCCO)C2C(c2cccs2)N1Cc1cc2c(cc1Br)OCO2 (stereo not given),0.884,-0.198,0.229,0.701 (inactive),-0.284,-0.0207,-0.495,-0.289,-0.756,0.975
COc1ccc(C(O)C2C=CC3C(=O)N(Cc4ccccc4)C(=O)C3N2n2cnnc2)c2ccccc12 (stereo not given),1.83,-0.0611,0.873,-0.781 (inactive),-1.12,0.233,-1.17,0.127,-1.45,0.48

# — PubChem BioAssay
